Screening data deposited in PubChem by National Center for Advancing Translational Sciences (NCATS).
D2 antagonist: antagonizes the human D2 dopamine receptor | 2% of 340,000 active | inhibition, % at 10 µM | P14416 | AID 485344 | HEK293 TREx D2 cells, calcium flux, dopamine EC80; in the data active = inhibition above about 30%; inactive = below that, where a call was filed
Target sequence (P14416 whole entry, looked up): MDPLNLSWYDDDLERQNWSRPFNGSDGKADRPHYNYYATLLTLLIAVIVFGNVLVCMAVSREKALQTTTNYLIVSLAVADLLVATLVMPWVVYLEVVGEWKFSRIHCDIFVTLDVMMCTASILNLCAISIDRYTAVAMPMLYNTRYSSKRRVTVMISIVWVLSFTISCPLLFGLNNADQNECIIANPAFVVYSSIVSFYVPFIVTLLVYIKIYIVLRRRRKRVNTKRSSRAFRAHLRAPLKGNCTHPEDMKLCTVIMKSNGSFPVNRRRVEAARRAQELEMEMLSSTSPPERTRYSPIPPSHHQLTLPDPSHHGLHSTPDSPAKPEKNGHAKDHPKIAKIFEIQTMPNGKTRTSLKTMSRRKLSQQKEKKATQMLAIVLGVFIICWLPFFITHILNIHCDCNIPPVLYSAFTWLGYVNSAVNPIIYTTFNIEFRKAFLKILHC
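Read-out: kinetic calcium fluorescence (1 cycle/s) in inducible HEK293 T-REx D2 cells after an EC80 dopamine addition that followed 180 s compound preincubation. Loss of the dopamine response indicates antagonism.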
Anesthetic bind: candidate novel general anesthetic via apoferritin binding | apoferritin/1-aminoanthracene competitive binding, fluorescence | 0.074% of 350,000 active | Potency, µM (top dose mostly 77.5 µM), actives largely listed as inhibitors | P02791; active = well fitted inhibition curve with a large enough effect; inconclusive = small, poorly fitted or top-dose-only effect; inactive = no such curve, though single readings can be large or run the other way; also: nearly all actives have a fitted effect of over 20% in size
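Probe: 1-aminoanthracene (50% saturated, PBS). Protein: horse-spleen apoferritin, 10 uM. Incubation: 10 min, room temperature. Detection: 380 nm excitation, 535 nm emission. Analysis: normalized response, four-parameter Hill.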
D2 ag-1: activates the human D2 dopamine receptor. AID 485358. HEK293 T-REx D2 cells, calcium flux agonist mode. activation, % at 2 µM. 0.53% of 340,000 active. P14416;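 active = activation over 3 SD above normal in the single-dose calcium agonist read, cut at about 30% in these data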
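In this primary screen, compounds producing a positive calcium signal within 180 s of addition to tetracycline-induced, force-coupled HEK293 Trex D2 cells are flagged; cells are dye-loaded with a no-wash calcium kit beforehand.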
D2 PAM-1: positive allosteric modulators of human D2 dopamine receptor; HEK293 T-REx D2, calcium flux, EC20 dopamine potentiation; 0.34% of 340,000 active; potentiation, % at 10 µM;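 active = potentiation over 3 SD above the plate norm, cut at about 30% in these data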
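Tetracycline-induced HEK293 T-REx cells force-coupled to calcium signalling expressed D2; compounds were pin-added after a 10 s baseline, read kinetically 180 s, then an EC20 dopamine challenge followed with a further 180 s calcium read.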
D2 ag-2: agonists of human D2 dopamine receptor (beta-arrestin). activation, % (concentration not given with the values). DiscoveRx PathHunter D2 beta-arrestin, luminescence, 90 min; 100% = 57 uM dopamine signal. 0.084% of 360,000 active. AID 624465; in the data active = activation above about 40%; inconclusive = between about 15% and that limit
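DiscoveRx PathHunter D2 beta-arrestin cells (2,100/well) attached overnight, then compound-stimulated 90 min at 37 C in HBSS/10 mM HEPES/0.1% Tween-20 buffer; beta-galactosidase complementation read by luminescence after 1 h at ambient temperature. Dopamine 57 uM final (EC100) as control.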
D2 PAM-2: human D2 receptor positive allosteric modulation | DiscoveRx D2 beta-arrestin cells, luminescence, 90 min; 100% = 57 uM dopamine signal | 0.23% of 360,000 active | P14416 | AID 624464 | potentiation, % (test concentration not listed); in the data active = potentiation above about 50%; inconclusive = mostly about 30% to 49%
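D2 cells co-treated with compound plus 50 nM dopamine (EC20) for 90 min at 37 deg C to detect potentiation. Beta-arrestin recruitment was read as enzyme-fragment luminescence after 1 h at ambient temperature. Full response was set by 57 uM dopamine.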
Of the large screens only hits and unclear results are named; the others gave an inactive call. An excerpt weighted towards active compounds, which were near 2.5% of everything screened.

O=[N+]([O-])c1ccc(OCCCCN2CCc3ccccc3C2)cc1	D2 antagonist 62
Cc1cc(N/N=C/c2ccc(O)cc2O)nc(-c2ccccc2O)n1	D2 ag-2 41.5, D2 PAM-2 inconclusive
CN(c1ccccc1C(=O)Nc1cccc(Cl)c1Cl)S(C)(=O)=O	D2 antagonist 53.3
C=C(C)c1cccc(C(C)(C)NC(=O)NC2CCN(Cc3ccccc3)CC2)c1	D2 antagonist 89
O=C(CCCn1c(=O)c2ccccc2n(Cc2cccc(F)c2)c1=O)NC1CCN(Cc2ccccc2)CC1	D2 antagonist 39.6, Anesthetic bind inconclusive (no result: D2 ag-2, D2 PAM-2)
NC(=O)C1(N2CCCCC2)CCN(c2ccc3nnc(-c4ccccc4)n3n2)CC1	D2 PAM-1 31.8, D2 ag-2 inconclusive
COc1cccc(OCC(O)CN2CCC(Cc3ccccc3)CC2)c1 (configuration not stated)	none
O=C1N=C(N2CCOCC2)S/C1=C\c1cccs1	none
CCc1ccc(C2CC(c3ccccc3)n3ncnc3N2)cc1 (configuration not stated)	D2 antagonist 42.1
CCC(C)(C)NC(=O)C(c1ccc(O)cc1)N(CCOC)C(=O)CCC(=O)Nc1nccs1 (configuration not stated)	none
CN(C)CC(C)(C)CNc1ccc(S(=O)(=O)N2CCCC2)cn1	none (no result: D2 antagonist, Anesthetic bind, D2 ag-1, D2 PAM-1)
O=[N+]([O-])c1nn(-c2ccc3c(c2)OCCO3)n(O)c1=NCc1ccc(F)cc1	D2 ag-2 inconclusive, D2 PAM-2 143
CN(C)/C=N/c1ncc(C(=O)c2ccc(Cl)cc2)s1	D2 antagonist 57
O=C(CSc1nc2c(oc3ccccc32)c(=O)n1-c1ccccc1)Nc1ccccc1F	none (no result: D2 antagonist, D2 ag-2, D2 PAM-2)
CC(=C/c1ccccc1)/C=N/NC(=O)c1ccc2nc[nH]c2c1	none
O=C(N/N=C/C(Br)=C\c1ccccc1)c1ccc2nc[nH]c2c1	D2 antagonist 34
CN=c1scc(C)n1/N=C/c1cc(Br)c(O)c(OC)c1	none
Cc1cccc(OCCCCNCc2ccccc2)c1	none
C=CC(COCc1ccccc1)N(C(=O)OC(C)(C)C)S(=O)(=O)c1ccccc1Br (configuration not stated)	D2 antagonist 68
COc1cc2c(cc1OC)CN(CCOc1ccc(Br)cc1)CC2	none (no result: D2 antagonist, D2 ag-1)
COC(=O)c1ccc(CNC(=O)c2ccc3c(c2)NC(=O)CS3)cc1	D2 antagonist 37.2 (no result: Anesthetic bind)
COc1ccc(C(C)N2CC34C=CC(O3)C(C(=O)OCC(C)C)C4C2=O)cc1 (configuration not stated)	none (no result: D2 antagonist, D2 ag-1, D2 PAM-1, D2 ag-2, D2 PAM-2)
CCCCN1CCCC1CNC(=O)c1cc(C#N)c2ccccc2c1OC (configuration not stated)	D2 antagonist 84.4 (no result: D2 ag-2, D2 PAM-2)
COc1ccc(NC(=O)CN2C(=O)CSc3ccc(S(=O)(=O)N4CCCC4)cc32)cc1OC	none
NC(=O)Nc1ccc(C(=O)OCC(=O)NCc2ccc3c(c2)OCO3)cc1	none (no result: Anesthetic bind)
CN(c1ccccc1C(=O)Nc1ccc2c(c1)OCO2)S(C)(=O)=O	D2 PAM-1 37.6
Cc1cc(C)n2nc(C(=O)NCCc3ccccc3)nc2n1	none
O=C(NCCCC(NC(=O)OCc1ccccc1)C(=O)O)OCc1ccccc1 (configuration not stated)	none
CCCOC(=O)CCCCC1SCC(NC(=O)OC)C1NC(=O)OC (configuration not stated)	none
Cc1c(C(=O)Nc2ccc3c(c2)OCO3)sc2nc(-c3ccccc3)cn12	D2 antagonist 66.7 (no result: D2 PAM-1)
CCN(CC(O)CON=C1c2ccccc2-c2ccccc21)S(=O)(=O)c1ccc(C)cc1 (configuration not stated)	D2 antagonist 34.1, Anesthetic bind inconclusive
Cc1cccc2cc(CN(Cc3ccc(F)cc3)Cc3nnnn3C3CCCC3)c(=O)[nH]c12	none
O=C(O)c1cccnc1SCc1cccc(Cl)c1	D2 antagonist 45
OC(COc1ccccc1F)CN1CCC(Cc2ccccc2)CC1 (configuration not stated)	D2 antagonist 65
CCn1c2ccccc2c2cc(NC(=O)COc3cccc(C)c3)ccc21	none (no result: D2 antagonist, D2 ag-2, D2 PAM-2)
O=C(NCCN1CCN(c2ccccc2)CC1)c1cccn2c(=O)c3ccccc3nc12	none
Cc1ccc(Nc2nc3ccc(C)cc3nc2-n2nc(C)cc2C)c(C)c1	none (no result: D2 antagonist, D2 ag-2, D2 PAM-2)
